Measurements taken from PubChem BioAssay (NCI).
About 83,000 compounds went through this panel and 20% of them were active in at least one assay; those are over-represented in the sample as a whole.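 Values shown are percent growth following 48 h exposure of cells in 96-well plates to a single concentration of compound; below 10 was considered active.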 A number with no mark means an inactive call. Active and inactive are the calls of the source.

Legend:
Test in all cases: NCI-60 one-dose screen, 48 h (100 = growth as untreated, 0 = no growth, -100 = all killed)
Conditions in all cases: 10 µM
NCI-H23 lung = test system: NCI-H23 lung
NCI-H226 lung = test system: NCI-H226 lung
NCI-H322M lung = test system: NCI-H322M lung
HOP-62 NSCLC = test system: HOP-62 NSCLC
NCI-H460 lung = test system: NCI-H460 lung
HOP-92 NSCLC = test system: HOP-92 NSCLC
NCI-H522 lung = test system: NCI-H522 lung
A549/ATCC NSCLC = test system: A549/ATCC NSCLC
786-0 renal = test system: 786-0 renal
COLO 205 colon = test system: COLO 205 colon

| SMILES | growth (NCI-H23 lung) | growth (NCI-H226 lung) | growth (NCI-H322M lung) | growth (HOP-62 NSCLC) | growth (NCI-H460 lung) | growth (HOP-92 NSCLC) | growth (NCI-H522 lung) | growth (A549/ATCC NSCLC) | growth (786-0 renal) | growth (COLO 205 colon) |
| --- | --- | --- | --- | --- | --- | --- | --- | --- | --- | --- |
| O=c1cc(-c2ccccc2)oc2c1ccc1ccccc12 | 85.2% | 86.3% | 96% | 99.5% | 97.1% | 50.5% | 79.3% | 73.6% | 99.4% | 85.8% |
| CC(C)C(C#N)(C(C)C)C(C)C | 104% | 104% | 107% | 101% | 102% | 95.5% | 92% | 97.1% | 113% | 109% |
| O=C(Cc1nc2ccc([N+](=O)[O-])cc2nc1CC(=O)c1cccnc1)c1cccnc1 | 52.7% | 52.2% | 51% | 25.6% | 48.1% | 69.8% | 18.5% | 64.8% | 15.8% | 121% |
| c1c(-c2cc(C3CC3)[nH]n2)n[nH]c1C1CC1 | 94.3% | 95.2% | 94.8% | 98.6% | 83.4% | 89% | 79% | 88.8% | 94.3% | 102% |
| Nc1ccccc1C(=O)Nc1ccc(Cl)cc1Cl | 92.6% | 96.1% | 106% | 86.6% | 104% | 67.2% | 78.5% | 102% | 107% | – |
| O=C(CCNNC(=O)c1ccncc1)NCc1ccccc1 | 95.8% | 90.7% | 110% | 98.3% | 102% | 97.8% | 58.2% | 104% | 107% | – |
| CCCCNC1(C#N)CCN(Cc2ccccc2)CC1 | 86.8% | 104% | 98.8% | 87% | 110% | 90.4% | 84.9% | 110% | 84.5% | – |
| CCC(O)CC(CC)CO (centres undefined) | 101% | 102% | 110% | 108% | 94.3% | 98.8% | 117% | 105% | 106% | 117% |
| O=[N+]([O-])c1ccc(N=Nc2ccccc2)cc1 | 90.4% | 89.4% | 80% | 96.4% | 120% | 94% | 81.1% | 89% | 92% | – |
| CN(C)c1ccc(S(=O)(=O)O)cc1 | 103% | 96.6% | 116% | 91.1% | 109% | 85.8% | 101% | 105% | 110% | 102% |
| COc1nc(N)nc2c1ncn2C1OC(CO)CC1O (centres undefined) | 103% | 103% | 96.8% | 100% | 115% | 95.3% | 106% | 111% | 95.4% | 104% |
| Cc1ccc(C)n1-c1ccsc1C(=O)NNC(=O)C(Cl)Cl | 98.4% | 93% | 98.6% | 96.6% | 104% | 90.5% | 91.9% | 102% | 101% | 120% |
| Cc1cc(C)c(N)c(S(=O)(=O)O)c1 | 92% | 96.4% | 108% | 91.8% | 102% | 99% | 97% | 114% | 97.2% | – |
| COc1ccc(NC(=O)CCl)cc1 | 61.7% | 82.5% | 99.1% | 81.1% | 83.1% | 87.3% | 47.8% | 84.6% | 80.7% | – |
| O=C(O)c1cc([N+](=O)[O-])ccc1Cl | 104% | 107% | 117% | 113% | 114% | 82.1% | 73% | 95.3% | 99.2% | 107% |
| CC1(C)S(=O)(=O)OCCOS1(=O)=O | 103% | 102% | 100% | 98.4% | 105% | 83.8% | 99.6% | 92% | 102% | 116% |
| O=C(c1ccc(Cl)cc1)c1ccccc1Cl | 91.2% | 99.9% | 97.9% | 93.7% | 103% | 78.2% | 90.7% | 95.1% | 93.6% | – |
| O=[N+]([O-])c1ccc(Sc2ccncn2)c([N+](=O)[O-])c1 | 60% | 55.3% | 106% | 92.4% | 99.3% | 103% | -62.2% (active) | 122% | 69.7% | 27% |
| CC1CCC(C(=O)O)N1 (centres undefined) | 89.2% | 97.3% | 95.2% | 93.9% | 115% | 102% | 91.3% | 99.4% | 100% | – |
| Cc1cccc(C(=O)N(C(C)C)C(C)C)c1 | 102% | 87.7% | 104% | 86.4% | 99.2% | 79.6% | 79.9% | 86.3% | 99.7% | – |
| O=[N+]([O-])c1cccc(C(F)(F)F)c1 | 101% | 98.5% | 132% | 96.9% | 98.1% | 87.8% | 85.5% | 94.7% | 107% | 108% |
| Nc1ccc(CC(=O)O)c(N)c1 | 92.3% | 92% | 97.6% | 102% | 103% | 94.5% | 99.3% | 99.7% | 107% | – |
| Cc1cc2nc(CC(=O)c3cccc([N+](=O)[O-])c3)c(=O)[nH]c2cc1C | 80.3% | 90.7% | 93.8% | 101% | 87.6% | 74.9% | 70.4% | 97.9% | 85.5% | 110% |
| COc1ccc(-c2cc(-c3cc(-c4ccc(OC)cc4)nc(N)n3)nc(N)n2)cc1 | 102% | 99.4% | 94.3% | 94.7% | 99.5% | 105% | 100% | 97.8% | 103% | 107% |
| COC(=O)/C=C1\Sc2cc(F)ccc2NC1=O | 95.7% | 101% | 100% | 96.5% | 112% | 82.4% | 107% | 95.7% | 94.3% | – |
| O=[N+]([O-])c1ccc(-c2noc(-c3cccs3)n2)cc1 | 82.1% | 86.3% | 81.4% | 87.6% | 82.7% | 91.8% | 81.7% | 81.3% | 76.1% | 111% |
| COc1cc(C(=O)N/N=C/c2cccc([N+](=O)[O-])c2)cc(OC)c1OC | 61.7% | 77.8% | 87.2% | 77.1% | 18.5% | 70.7% | 19.6% | 65.7% | 78.2% | 30.2% |
| COc1cc2cc(OC(C)=O)c3cc4c(cc3c2c(OC)c1OC)OCO4 | 91.9% | 94.7% | 95.4% | 91.5% | 103% | 96.3% | 97.6% | 106% | 106% | 106% |
